Assay results reported in the supplement of paper PMC11482750.
± gives the standard deviation of the averaged measurements.

These targets were tested with CC(=O)OCCc1ccccc1 [phenethyl acetate] (assay: control-subtracted net OSN firing rate; higher = stronger neuronal activation). Settings: odorant dilution (vol/vol): 1/100.
Outline: (§1)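 Olfactory sensory neurons in palp or antennal sensilla of fed female flies aged 1–5 days were recorded by single sensillum recording. The flies were Scaptomyza species or D. melanogaster wild-type, mutant or at1 empty-neuron lines expressing Or42a homologs. Odorants diluted 1:100 vol/vol in mineral oil or dimethyl sulfoxide (20 μl on filter paper) were delivered as 1 s pulses into 16 ml/min filtered air, and spikes counted over 0.5 s starting 0.2 s after onset were background-subtracted, doubled and solvent-corrected. Values are replicate means.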
With S. flava pb3b-like the “control-subtracted net OSN firing rate” value was 2.67 ± 5 spikes/s.
With S. pallida pb2a-like the “control-subtracted net OSN firing rate” value was 5 ± 5.3 spikes/s.
With S. hsui pb3a-like the “control-subtracted net OSN firing rate” value was -5.67 ± 12 spikes/s.
With S. hsui pb1b-like the “control-subtracted net OSN firing rate” value was 1 ± 7 spikes/s.
S. hsui pb3b-like was tested, and the “control-subtracted net OSN firing rate” value was -7 ± 2.1 spikes/s.
For S. hsui pb1a-like, the “control-subtracted net OSN firing rate” value was 13.3 ± 16 spikes/s.
For S. flava pb1a-like, the “control-subtracted net OSN firing rate” value was 7.33 ± 6.5 spikes/s.
With S. hsui pb2b-like the “control-subtracted net OSN firing rate” value was 3 ± 4.9 spikes/s.
In the case of S. montana pb2a-like, the “control-subtracted net OSN firing rate” value is reported as 1 ± 6.5 spikes/s.
S. montana pb1b-like was tested, and the “control-subtracted net OSN firing rate” value was 5 ± 7.6 spikes/s.
For S. montana pb2b-like, the “control-subtracted net OSN firing rate” value was -2.33 ± 4.8 spikes/s.
With S. pallida pb2b-like the “control-subtracted net OSN firing rate” value was -0.333 ± 8.7 spikes/s.
For S. montana pb3a-like, the “control-subtracted net OSN firing rate” value was 97 ± 35 spikes/s.
Canton-S (D. melanogaster) pb3a was tested, and the “control-subtracted net OSN firing rate” value was 0 ± 9.4 spikes/s.
For S. pallida pb1b-like, the “control-subtracted net OSN firing rate” value was -5.67 ± 17 spikes/s.
For S. flava pb2b-like, the “control-subtracted net OSN firing rate” value was 4.33 ± 11 spikes/s.
S. pallida pb3a-like was tested, and the “control-subtracted net OSN firing rate” value was -17.3 ± 8.2 spikes/s.
In the case of Canton-S (D. melanogaster) pb2b, the “control-subtracted net OSN firing rate” value is reported as -3.43 ± 6.8 spikes/s.
In the case of S. montana pb1a-like, the “control-subtracted net OSN firing rate” value is reported as 6.33 ± 9.6 spikes/s.
Canton-S (D. melanogaster) pb2a was tested, and the “control-subtracted net OSN firing rate” value was 0.286 ± 4.5 spikes/s.
In the case of Canton-S (D. melanogaster) pb3b, the “control-subtracted net OSN firing rate” value is reported as 153 ± 48 spikes/s.
S. flava pb2a-like was tested, and the “control-subtracted net OSN firing rate” value was 3 ± 11 spikes/s.
In the case of Canton-S (D. melanogaster) pb1a, the “control-subtracted net OSN firing rate” value is reported as 7.11 ± 7.8 spikes/s.
With S. montana pb3b-like the “control-subtracted net OSN firing rate” value was -2.67 ± 9.3 spikes/s.
With S. hsui pb2a-like the “control-subtracted net OSN firing rate” value was 1 ± 7.1 spikes/s.
With S. pallida pb1a-like the “control-subtracted net OSN firing rate” value was 26.7 ± 30 spikes/s.
S. flava pb1b-like was tested, and the “control-subtracted net OSN firing rate” value was -3.67 ± 9.3 spikes/s.
With S. pallida pb3b-like the “control-subtracted net OSN firing rate” value was -18.7 ± 18 spikes/s.
For S. flava pb3a-like, the “control-subtracted net OSN firing rate” value was 160 ± 17 spikes/s.
For Canton-S (D. melanogaster) pb1b, the “control-subtracted net OSN firing rate” value was -2 ± 8.4 spikes/s.

Each target was assayed with CC12CCC(C1)C(C)(C)C2=O [fenchone] in the same assay as above. Settings: odorant dilution (vol/vol): 1/100.
Outline: as §1
For S. flava pb3b-like, the “control-subtracted net OSN firing rate” value was 0 ± 5.4 spikes/s.
With S. pallida pb2a-like the “control-subtracted net OSN firing rate” value was 137 ± 13 spikes/s.
S. hsui pb3a-like was tested, and the “control-subtracted net OSN firing rate” value was -7 ± 11 spikes/s.
S. hsui pb1b-like was tested, and the “control-subtracted net OSN firing rate” value was -3.67 ± 6.1 spikes/s.
For S. hsui pb3b-like, the “control-subtracted net OSN firing rate” value was -2.67 ± 6.5 spikes/s.
In the case of S. hsui pb1a-like, the “control-subtracted net OSN firing rate” value is reported as -0.333 ± 6.4 spikes/s.
With S. flava pb1a-like the “control-subtracted net OSN firing rate” value was 1.33 ± 6.5 spikes/s.
S. hsui pb2b-like was tested, and the “control-subtracted net OSN firing rate” value was 0.667 ± 7.2 spikes/s.
S. montana pb2a-like was tested, and the “control-subtracted net OSN firing rate” value was 177 ± 36 spikes/s.
In the case of S. montana pb1b-like, the “control-subtracted net OSN firing rate” value is reported as 2.33 ± 18 spikes/s.
In the case of S. montana pb2b-like, the “control-subtracted net OSN firing rate” value is reported as -7.33 ± 4.5 spikes/s.
With S. pallida pb2b-like the “control-subtracted net OSN firing rate” value was -3.33 ± 8.8 spikes/s.
S. montana pb3a-like was tested, and the “control-subtracted net OSN firing rate” value was -2.33 ± 6.9 spikes/s.
For Canton-S (D. melanogaster) pb3a, the “control-subtracted net OSN firing rate” value was -2.83 ± 8.3 spikes/s.
In the case of S. pallida pb1b-like, the “control-subtracted net OSN firing rate” value is reported as -4.33 ± 7 spikes/s.
In the case of S. flava pb2b-like, the “control-subtracted net OSN firing rate” value is reported as -3.67 ± 6.9 spikes/s.
For S. pallida pb3a-like, the “control-subtracted net OSN firing rate” value was -13 ± 14 spikes/s.
In the case of Canton-S (D. melanogaster) pb2b, the “control-subtracted net OSN firing rate” value is reported as -6.86 ± 10 spikes/s.
S. montana pb1a-like was tested, and the “control-subtracted net OSN firing rate” value was 0 ± 12 spikes/s.
With Canton-S (D. melanogaster) pb2a the “control-subtracted net OSN firing rate” value was 166 ± 26 spikes/s.
With Canton-S (D. melanogaster) pb3b the “control-subtracted net OSN firing rate” value was -2.83 ± 8.6 spikes/s.
S. flava pb2a-like was tested, and the “control-subtracted net OSN firing rate” value was 213 ± 48 spikes/s.
With Canton-S (D. melanogaster) pb1a the “control-subtracted net OSN firing rate” value was 0 ± 8.1 spikes/s.
In the case of S. montana pb3b-like, the “control-subtracted net OSN firing rate” value is reported as -1 ± 4.7 spikes/s.
For S. hsui pb2a-like, the “control-subtracted net OSN firing rate” value was 140 ± 16 spikes/s.
For S. pallida pb1a-like, the “control-subtracted net OSN firing rate” value was -3.67 ± 8.8 spikes/s.
S. flava pb1b-like was tested, and the “control-subtracted net OSN firing rate” value was 2 ± 13 spikes/s.
For S. pallida pb3b-like, the “control-subtracted net OSN firing rate” value was -17 ± 12 spikes/s.
For S. flava pb3a-like, the “control-subtracted net OSN firing rate” value was -2.67 ± 5.6 spikes/s.
In the case of Canton-S (D. melanogaster) pb1b, the “control-subtracted net OSN firing rate” value is reported as 1.33 ± 9.9 spikes/s.

What follows are targets tested with CCCCC(C)O [2-hexanol] in the same assay as above. Settings: odorant dilution (vol/vol): 1/100.
Outline: as §1
In the case of S. flava pb3b-like, the “control-subtracted net OSN firing rate” value is reported as -1 ± 27 spikes/s.
For S. pallida pb2a-like, the “control-subtracted net OSN firing rate” value was 5.67 ± 6.6 spikes/s.
S. hsui pb3a-like was tested, and the “control-subtracted net OSN firing rate” value was 145 ± 27 spikes/s.
For S. hsui pb1b-like, the “control-subtracted net OSN firing rate” value was -11.7 ± 9.8 spikes/s.
With S. hsui pb3b-like the “control-subtracted net OSN firing rate” value was -6.67 ± 6.8 spikes/s.
In the case of S. hsui pb1a-like, the “control-subtracted net OSN firing rate” value is reported as 96 ± 27 spikes/s.
S. flava pb1a-like was tested, and the “control-subtracted net OSN firing rate” value was 111 ± 28 spikes/s.
For S. hsui pb2b-like, the “control-subtracted net OSN firing rate” value was 20 ± 18 spikes/s.
S. montana pb2a-like was tested, and the “control-subtracted net OSN firing rate” value was 5.67 ± 14 spikes/s.
In the case of S. montana pb1b-like, the “control-subtracted net OSN firing rate” value is reported as -16.3 ± 10 spikes/s.
S. montana pb2b-like was tested, and the “control-subtracted net OSN firing rate” value was 16.7 ± 14 spikes/s.
For S. pallida pb2b-like, the “control-subtracted net OSN firing rate” value was 27 ± 9.9 spikes/s.
For S. montana pb3a-like, the “control-subtracted net OSN firing rate” value was 5.67 ± 13 spikes/s.
For Canton-S (D. melanogaster) pb3a, the “control-subtracted net OSN firing rate” value was 15.8 ± 18 spikes/s.
In the case of S. pallida pb1b-like, the “control-subtracted net OSN firing rate” value is reported as -9 ± 8.8 spikes/s.
In the case of S. flava pb2b-like, the “control-subtracted net OSN firing rate” value is reported as 11.7 ± 17 spikes/s.
For S. pallida pb3a-like, the “control-subtracted net OSN firing rate” value was 94.3 ± 19 spikes/s.
With Canton-S (D. melanogaster) pb2b the “control-subtracted net OSN firing rate” value was -2.57 ± 8.5 spikes/s.
With S. montana pb1a-like the “control-subtracted net OSN firing rate” value was 123 ± 17 spikes/s.
With Canton-S (D. melanogaster) pb2a the “control-subtracted net OSN firing rate” value was 3.43 ± 4.9 spikes/s.
With Canton-S (D. melanogaster) pb3b the “control-subtracted net OSN firing rate” value was 1.5 ± 8.7 spikes/s.
S. flava pb2a-like was tested, and the “control-subtracted net OSN firing rate” value was 5.67 ± 11 spikes/s.
With Canton-S (D. melanogaster) pb1a the “control-subtracted net OSN firing rate” value was 68.7 ± 32 spikes/s.
With S. montana pb3b-like the “control-subtracted net OSN firing rate” value was 4 ± 7.7 spikes/s.
With S. hsui pb2a-like the “control-subtracted net OSN firing rate” value was 6 ± 8 spikes/s.
With S. pallida pb1a-like the “control-subtracted net OSN firing rate” value was 88.3 ± 13 spikes/s.
S. flava pb1b-like was tested, and the “control-subtracted net OSN firing rate” value was -26.7 ± 21 spikes/s.
With S. pallida pb3b-like the “control-subtracted net OSN firing rate” value was -5.67 ± 12 spikes/s.
In the case of S. flava pb3a-like, the “control-subtracted net OSN firing rate” value is reported as 6 ± 10 spikes/s.
In the case of Canton-S (D. melanogaster) pb1b, the “control-subtracted net OSN firing rate” value is reported as -6.67 ± 6.2 spikes/s.

Each target was assayed with CCc1ccc(O)c(OC)c1 [4-ethylguaiacol] in the same assay as above. Settings: odorant dilution (vol/vol): 1/100.
Outline: as §1
In the case of S. flava pb3b-like, the “control-subtracted net OSN firing rate” value is reported as 14.7 ± 34 spikes/s.
S. pallida pb2a-like was tested, and the “control-subtracted net OSN firing rate” value was 5.33 ± 4.8 spikes/s.
S. hsui pb3a-like was tested, and the “control-subtracted net OSN firing rate” value was -3.33 ± 10 spikes/s.
S. hsui pb1b-like was tested, and the “control-subtracted net OSN firing rate” value was 111 ± 24 spikes/s.
For S. hsui pb3b-like, the “control-subtracted net OSN firing rate” value was -5.67 ± 2.9 spikes/s.
With S. hsui pb1a-like the “control-subtracted net OSN firing rate” value was 13.7 ± 5.3 spikes/s.
S. flava pb1a-like was tested, and the “control-subtracted net OSN firing rate” value was -5 ± 7.8 spikes/s.
With S. hsui pb2b-like the “control-subtracted net OSN firing rate” value was 1.67 ± 2.9 spikes/s.
In the case of S. montana pb2a-like, the “control-subtracted net OSN firing rate” value is reported as 1.67 ± 7.7 spikes/s.
With S. montana pb1b-like the “control-subtracted net OSN firing rate” value was 109 ± 14 spikes/s.
With S. montana pb2b-like the “control-subtracted net OSN firing rate” value was 16 ± 12 spikes/s.
S. pallida pb2b-like was tested, and the “control-subtracted net OSN firing rate” value was 24 ± 19 spikes/s.
For S. montana pb3a-like, the “control-subtracted net OSN firing rate” value was -8.67 ± 17 spikes/s.
With Canton-S (D. melanogaster) pb3a the “control-subtracted net OSN firing rate” value was 7.5 ± 8.4 spikes/s.
In the case of S. pallida pb1b-like, the “control-subtracted net OSN firing rate” value is reported as 90 ± 36 spikes/s.
In the case of S. flava pb2b-like, the “control-subtracted net OSN firing rate” value is reported as 15 ± 14 spikes/s.
In the case of S. pallida pb3a-like, the “control-subtracted net OSN firing rate” value is reported as -8 ± 7.3 spikes/s.
For Canton-S (D. melanogaster) pb2b, the “control-subtracted net OSN firing rate” value was -1.43 ± 7.1 spikes/s.
In the case of S. montana pb1a-like, the “control-subtracted net OSN firing rate” value is reported as -0.333 ± 2.9 spikes/s.
With Canton-S (D. melanogaster) pb2a the “control-subtracted net OSN firing rate” value was 4.86 ± 4.6 spikes/s.
Canton-S (D. melanogaster) pb3b was tested, and the “control-subtracted net OSN firing rate” value was 0 ± 8.9 spikes/s.
With S. flava pb2a-like the “control-subtracted net OSN firing rate” value was 1.67 ± 6.6 spikes/s.
With Canton-S (D. melanogaster) pb1a the “control-subtracted net OSN firing rate” value was 1.78 ± 9.1 spikes/s.
In the case of S. montana pb3b-like, the “control-subtracted net OSN firing rate” value is reported as -3.67 ± 9.5 spikes/s.
In the case of S. hsui pb2a-like, the “control-subtracted net OSN firing rate” value is reported as 3.33 ± 7.3 spikes/s.
For S. pallida pb1a-like, the “control-subtracted net OSN firing rate” value was 0.667 ± 8.8 spikes/s.
S. flava pb1b-like was tested, and the “control-subtracted net OSN firing rate” value was 97 ± 18 spikes/s.
In the case of S. pallida pb3b-like, the “control-subtracted net OSN firing rate” value is reported as -9.33 ± 13 spikes/s.
In the case of S. flava pb3a-like, the “control-subtracted net OSN firing rate” value is reported as -3.33 ± 9.6 spikes/s.
Canton-S (D. melanogaster) pb1b was tested, and the “control-subtracted net OSN firing rate” value was 110 ± 36 spikes/s.
